# Screen size: about 48,000 compounds; about 13,000 (27%) showed an effect of 50% or more. The list shows a part of the results.
# Test system: Wolbachia pipientis
# Test: Anti-Wolbachia Cell-Based Screen
# Type: functional
# Set-up: scale not given: in the data most compounds retested in dose-response had high values
# Details: 5 µM
row,SMILES,Percent Effect
1,COc1ncccc1CNCc1c(C(C)C)nn(C)c1N(C)C,7.273%
2,OCCC1CN(c2nc(-c3ccncc3)nc3c2CCNCC3)CCO1 (stereo unspecified),-20.05%
3,COc1ccccc1OC1CN(C(=O)Cc2c(C)nc3ccccn23)C1,-17.73%
4,Cc1cccn2c(NC(C)(C)C)c(C3CCN(C(=O)C4CC4)CC3)nc12,138%
5,O=C(Cc1ccsc1)N1CCc2ccc(=O)n(CC3CC3)c2CC1,-8.117%
6,O=C(c1ccsc1)N1C[C@H]2CN(Cc3cccc(F)c3)C(=O)[C@H]2C1,-13.46%
7,Cn1ncc2c1C(COCC1CC1)CN(S(C)(=O)=O)C2 (stereo unspecified),3.209%
8,CCc1nc(C2CCCN2C(=O)c2nc(C)n3ccccc23)no1 (stereo unspecified),-3.852%
9,CCn1cnnc1CNc1nc(C)nc2scc(CC(C)C)c12,122.4%
10,CC(C)c1cc(CN(C)C(=O)CN2CCCCC2=O)no1,112.2%
11,CCN(CC)Cc1nc2c(o1)CN(C(=O)c1ccc3ncccc3c1)C2,-8.46%
12,CCn1cc(NC(=O)C2CCN(CC(=O)NC(C)(C)CC)CC2)cn1,91.29%
13,CC(C)c1nc2n(n1)CC(Nc1ncnc3c1CCC3)CC2 (stereo unspecified),-10.8%
14,Cc1nc(C)n(CC2CN(Cc3cccs3)Cc3nccn3C2)n1.O=C(O)C(F)(F)F (stereo unspecified),12.7%
15,Cc1ncc(CN(C)c2nc3c(cnn3C(C)(C)C)c(=O)[nH]2)s1,5.937%
16,COC(C)(C)CNC(=O)C1CCC(=O)N(C2CCCC2)C1 (stereo unspecified),-37.87%
17,CC(Oc1ccccc1C#N)C(=O)NC1CC1 (stereo unspecified),12.68%
18,CC(C)N1CCC2(CCCN(Cc3ccc(F)cc3)C2=O)C1 (stereo unspecified),-24.02%
19,CC(C)COc1cncc(NCCc2nnc3ccccn23)n1,6.284%
20,Cc1nc(N2Cc3cnn(Cc4ccc(F)cc4)c3C2)no1,-13.57%
21,CC1CC2(CCN(C(=O)c3csnn3)CC2)c2ccccc21 (stereo unspecified),10.92%
22,NC(=O)COc1ccc(CN2CCC(O)(CN3CCCCC3)C2)cc1Cl (stereo unspecified),-2.336%
23,CCNC(=O)[C@@H]1C[C@@H](N)CN1Cc1ccc2cccc(Cl)c2n1,-2.31%
24,CNC(=O)CSc1cnn(CC(=O)Nc2cccc(Cl)c2C)c(=O)c1Cl,-42.51%
25,CCc1ccc(C(COC)NC(=O)c2ccc(O)nc2)o1 (stereo unspecified),-6.31%
26,COCC(C)(O)CNC(=O)Nc1cccc(OC)c1OC (stereo unspecified),4.697%

row,SMILES,Percent Effect
1,CCN(CC1CCOC1)C(=O)c1ccccc1NS(=O)(=O)CC (stereo unspecified),0.4037%
2,Cc1ccc2c(c1C)OCC2NCc1ccc(C#N)cc1 (stereo unspecified),6.111%
3,Fc1ccc(C2CN(CCc3ccncc3)CCO2)cc1 (stereo unspecified),89.73%
4,CC(C)C(=O)N1CCC2(COCc3cnc(-c4cccnc4)nc32)C1 (stereo unspecified),110.7%
5,CCN(Cc1cccc(C(=O)Nc2cn(C)nn2)c1)[C@H]1COC[C@@H]1O,20.02%
6,Cc1nc(CN2CCN(C(=O)c3cc(C4CC4)on3)CC2)cs1,-4.93%
7,Cc1cnn(CCCOc2ccc3c(c2)OCO3)c1,-11.3%
8,O=C(NCCn1nc(-n2cncn2)ccc1=O)c1ccsc1,90.98%
9,CS(=O)(=O)N1CCCC12CCCN(S(=O)(=O)c1ccc(F)c(F)c1)C2 (stereo unspecified),90.35%
10,Cc1cc(-c2nn3c(C4CCC4)nnc3s2)on1,155.9%
11,CN(C)CCNC(=O)c1nc2c(s1)CCCN2C(=O)C1CC1.O=C(O)C(F)(F)F,97.24%
12,O=C(CN1CC(n2cccn2)C1)NCCc1c[nH]c2ccccc12,-3.25%
13,OCCNc1nccc(-c2cn3nccc3nc2C2CCCCC2)n1,109.1%
14,CCc1cnc(NCC(c2ccncc2)N2CCOCC2)nc1 (stereo unspecified),-11.49%
15,COCC(=O)N[C@H]1C[C@@H](Cc2cc(CN3CCCCC3)on2)C1(C)C,11.93%
16,CN(CCc1nc2ccccc2c(=O)[nH]1)CCC(F)(F)F,-6.377%
17,COc1ccc(CN2CCO[C@H]3CN(C(C)=O)CC[C@H]3C2=O)cc1,-1.641%
18,CC(=O)NCc1ccc(C(=O)N2CCCC2c2cnn(C)c2)cc1 (stereo unspecified),89.24%
19,COCC(=O)N1CCCn2c(CN3CCCC3)nnc2C1,85.92%
20,CC(C)c1cc(C(=O)N2C[C@H]3CC[C@@H]2CN(Cc2ccccn2)C3)no1,-1.053%
21,CN(C)C(=O)N1CCC(C(=O)NCCNc2ncccc2C#N)CC1,-1.068%
22,OC1(CN2CCCC2)COCCN(c2nccs2)C1 (stereo unspecified),-1.349%
23,Cc1ccc(CNCc2nnc3n2CC(C(F)(F)F)CC3)cc1 (stereo unspecified),-7.096%
24,O=C(c1cnc(O)c(Cl)c1)N1CCCC(c2nccs2)C1 (stereo unspecified),105%
25,Cc1cc(C)n(C2CCCN(C(=O)c3cnc4onc(C)c4c3)C2)n1 (stereo unspecified),3.729%
26,Cc1cc(C(=O)N2CCCC(n3cccn3)C2)c(C)n1C1CC1 (stereo unspecified),121.6%

row,SMILES,Percent Effect
1,CN(C)c1nc2c(c(N3CCC(O)CC3)n1)CN(CC1CCOC1)CC2 (stereo unspecified),9.412%
2,COc1ccccc1OCC(=O)NCc1ncc(C)c(OC)c1C,12.71%
3,CNc1nc(C)c(C(=O)N2CCCCC2CCN2CCOCC2)s1 (stereo unspecified),-13.11%
4,Cc1cc(CN2CCC(CNC(=O)c3cnc(C)nc3C)C2)[nH]n1 (stereo unspecified),-6.024%
5,CCCN(CCC)S(=O)(=O)NCCc1cc(C)ccc1OC,-23%
6,Cn1ccnc1CN1CCC(F)(F)C2(CCN(c3cnccn3)C2)C1.O=C(O)C(F)(F)F (stereo unspecified),108.4%
7,COC1CCN(c2cc(C(C)C)nc3ccnn23)C1 (stereo unspecified),-6.556%
8,c1cncc(NCCCNC2CCSC2)c1 (stereo unspecified),8.573%
9,COc1ccc(-c2n[nH]cc2CN(C)Cc2nonc2C)c(F)c1,-4.147%
10,COCCOc1ccnc(-c2noc([C@@H]3CCCN3C(C)C)n2)c1,-15.24%
11,CC(=O)N1CCN(Cc2c(C)ccc3ccccc23)CC(O)C1 (stereo unspecified),0.367%
12,CCS(=O)(=O)N1CCCC(Cc2cnccn2)C1 (stereo unspecified),118.2%
13,NC(=O)CC1CCN(S(=O)(=O)N2CCCC2c2ccco2)CC1 (stereo unspecified),-25.34%
14,CCN(CCS(=O)(=O)CC)CC1CCCO1 (stereo unspecified),2.463%
15,O=C(CCc1nc2cccnc2[nH]1)NCc1cccnc1,5.887%
16,O=C(c1cccnc1)N1CCOCC2(CCN(c3ncccn3)C2)C1 (stereo unspecified),104.1%
17,CS(=O)(=O)N1CC2(CCN(CC3CCCCC3)CC2)Cc2ccccc21,144%
18,CCN1Cc2nc(OC)c(CNC(=O)C3CCCN(C)C3)cc2C1=O (stereo unspecified),93.23%
19,CN(Cc1ccc(F)cc1)S(=O)(=O)N1CCOCC1,-4.525%
20,Cc1cc(N2CCC3(CCC(=O)N(CCO)C3)CC2)nc(N(C)C)n1,21.48%
21,Cc1ccc(C(CNCc2nccn2C)N2CCOCC2)s1 (stereo unspecified),-4.854%
22,CCN(Cc1nccn1C)C(=O)c1ccc(NCc2ccccc2)nc1,-22.31%
23,O=C(NCC1CCS(=O)(=O)C1)c1ccc2cccc(Cl)c2n1 (stereo unspecified),-11.54%
24,CNC(=O)c1cccc(NCC(=O)Nc2cc(C)nn2C)c1C,11.4%
25,CN1CCCN(C(=O)c2ccc3c(c2)nc(N2CCOCC2)n3C)CC1,16.47%
26,CC(=O)c1ccc(S(=O)(=O)N2CCCC2CN2CCCC2)cc1 (stereo unspecified),-61.12%

row,SMILES,Percent Effect
1,NC(=O)CN1CCC(Nc2ccnc3ccc(Cl)cc23)CC1,13.98%
2,COc1ccc(CC(=O)N2CCN(c3nccn3C)CC2)cc1.Cl,92.57%
3,O=C(O)[C@H]1OCC(=O)N(Cc2cccc(Cl)c2)[C@@H]1c1ccccc1,97.67%
4,CC(C)(C)OC(=O)N1CCCC[C@H]1C(=O)NCc1nccs1,1.043%
5,Cc1nnc2n1CC(CNCc1nc(-c3cccs3)no1)CC2 (stereo unspecified),-7.356%
6,COc1ccccc1OCCCc1cncc(C(N)=O)c1,-13.5%
7,COc1cccc(OCC2CCCN(C(=O)c3ncc(F)cc3F)C2)c1 (stereo unspecified),-61.26%
8,CCOCCn1nc(C)cc1C(=O)N1CC(C)(C)[C@@](C)(O)C1,-27.83%
9,O=C(NC1CCCCC1)N1CCC(N2Cc3ncccc3C2=O)CC1,2.597%
10,Cc1cc(C)n(C2CCCN(C(=O)CCOc3cccc(F)c3)C2)n1 (stereo unspecified),118.8%
11,O=C(Cc1cccc(O)c1)N1CCC2(CC1)c1ccccc1CC2O (stereo unspecified),-3.302%
12,Cc1nnc2n1CCN(C(=O)c1cn(-c3ccccc3)nn1)C2,102.5%
13,COc1ccc2c(c1)CN(Cc1nc3ccsc3c(=O)[nH]1)CC2,-2.354%
14,COc1cc(C)nc(N2CCN(C(C)c3nc(C4CC4)no3)CC2)n1 (stereo unspecified),4.237%
15,COCCN1C2(CCN(CC3CC3)C2)c2ccccc2S1(=O)=O.O=C(O)C(F)(F)F (stereo unspecified),102.4%
16,Cc1cccc2cc(CNCCCN3CCOCC3)c(=O)[nH]c12,-14.11%
17,Cc1nc(C2CCCN2C(=O)CCOCc2ccccc2)no1 (stereo unspecified),99.19%
18,Cc1nc(N2CCC3(CCCNC3=O)C2)nc2c1CCCC2 (stereo unspecified),1.379%
19,CC(C(=O)N1CCn2cncc2C1)N1C[C@@H](C)O[C@@H](C)C1 (stereo partly specified),4.778%
20,O=C(CCc1ncc(-c2ccc(F)cc2)o1)NCCN1CCOCC1,3.155%
21,CNC(=O)CN1CCC(NC2CSCCc3ccccc32)CC1 (stereo unspecified),0.2819%
22,CCC(=O)N1CCCC1c1nccnc1Nc1ncccn1 (stereo unspecified),-3.342%
23,CN(C)C(=O)CNC(=O)c1nc2c(s1)CCCN2Cc1ccccc1,-13.23%

# — ChEMBL document CHEMBL3988442, “University of Dundee, Small-Polar-MMV Screening Library” (2021)
